Reference: PubChem BioAssay (EPA / NIEHS)
“And” between values parts separate entries of the source, which are not always exact repeats. Equal values may be shown once. Inconclusive results are not listed. Where a structure was tested more than once in an assay, its records may differ in their call. The source made the active and inactive calls. How the source made its calls: active means hit-call score of the fitted dose curve at least 0.9, where 1 is the maximum; inconclusive means response in the unintended direction; inactive means score below 0.9.

How the values were obtained:
[1] = TOX21_p53_BLA_p3_viability: Viability Assessment in the Tox21 HCT-116 p53 Agonism Beta-lactamase Assay, Phase 3 (AID 2283593);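 further: cells exposed to compound for 16 h before reading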
Procedure, shortened: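 HCT116 cells, 4000/well, dosed 5 h after plating by pin transfer (217-fold dilution from DMSO stock) and incubated 16 h at 37C, 5% CO2. Viability read as ATP luminescence with CellTiter-Glo after 30 min at room temperature.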

[2] = target: Cellular tumor antigen p53 (Homo sapiens) (UniProt P04637); experiment: TOX21_p53_BLA_p3_ratio: Tox21 HCT-116 p53 Agonism Beta-lactamase Assay, Ratio, Phase 3 (AID 2283596)
Procedure, shortened: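 Cells were seeded at 4000/well, rested 5 h at 37C, then dosed with DMSO compound solutions (217-fold dilution) for 16 h. CCF4-AM substrate was loaded for 2 h at room temperature, and the 460/530 nm emission ratio was fitted for gain of signal versus DMSO.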

[3] = TOX21_p53_BLA_p4_viability: Viability Assessment in the Tox21 HCT-116 p53 Agonism Beta-lactamase Assay, Phase 4 (AID 2283597);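 further: hits lower the luminescence signal meaning cytotoxicity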
Procedure, shortened: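 In this multiplexed secondary endpoint, HCT116 cells (4000 per well, compound at 5 h, 16 h treatment) received CellTiter-Glo after the beta-lactamase read. Luminescence after 30 min RT reflects ATP, and falling signal marks cytotoxicity.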

[4] = target: Cellular tumor antigen p53 (Homo sapiens) (UniProt P04637); experiment: TOX21_p53_BLA_p5_ratio: Tox21 HCT-116 p53 Agonism Beta-lactamase Assay, Ratio, Phase 5 (AID 2283599)
Procedure, shortened: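 HCT-116 p53-bla cells (4000/well) plated 5 h, dosed with compound (217-fold DMSO dilution) for 16 h at 37 C; CCF4-AM substrate 2 h at room temperature. Activity is the 460/530 nm emission ratio (405 nm excitation), fitted in gain-of-signal direction versus DMSO.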

[5] = TOX21_p53_BLA_p5_viability: Viability Assessment in the Tox21 HCT-116 p53 Agonism Beta-lactamase Assay, Phase 5 (AID 2283600)
Procedure, shortened: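 Here cell health was gauged by ATP levels in wells holding 4000 cells, each treated 16 h with DMSO-delivered compounds at 217-fold dilution; reduced luminescence marked toxicity.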

[6] = target: Cellular tumor antigen p53 (Homo sapiens) (UniProt P04637); experiment: TOX21_p53_BLA_p4_ratio: Tox21 HCT-116 p53 Agonism Beta-lactamase Assay, Ratio, Phase 4 (AID 2283601)
Procedure, shortened: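 HCT-116 p53 beta-lactamase reporter cells (4000/well) preincubated 5 h, then compound (217-fold dilution of DMSO stock) for 16 h at 37C. CCF4-AM substrate added 2 h at room temperature; 460/530 nm emission ratio fitted upward versus DMSO.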

[7] = Tanguay_ZF_120hpf_MORT_legacy: (Legacy) Oregon State University Tanguay Lab 120 Hour Post-fertilization zebrafish Assay for Mortality (AID 2283633);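 on AC50: fitted as increase in binary mortality versus DMSO negative control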
Procedure, shortened: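 Single dechorionated Tropical 5D embryos were held with test chemical (0.64% DMSO final) from 6 to 120 hpf at 28C under foil. Deaths at 24 or 120 hpf were recorded as binary calls, analysed for increase over DMSO controls.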

[8] = Tanguay_ZF_120hpf_YSE_legacy: (Legacy) Oregon State University Tanguay Lab 120 Hour Post-fertilization zebrafish Assay for Yolk Sac Edema (AID 2283634)
Procedure, shortened: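 Single dechorionated embryos were held in sealed plates at 28C with test chemical (0.64% DMSO final) from 6 hpf until 120 hpf. Edema of the yolk sac was then recorded as a binary endpoint; non-mortality endpoints were skipped for dead embryos.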

[9] = Tanguay_ZF_120hpf_AXIS_legacy: (Legacy) Oregon State University Tanguay Lab 120 Hour Post-fertilization zebrafish Assay for Body Axis Malformation (AID 2283635)
Procedure, shortened: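 Each dechorionated embryo was exposed alone from 6 hpf, with DMSO at 0.64% (vol/vol) and trimethyltin chloride 5 uM as positive control. Axis malformation was recorded at 120 hpf unless the embryo had died.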

[10] = Tanguay_ZF_120hpf_SNOU_legacy: (Legacy) Oregon State University Tanguay Lab 120 Hour Post-fertilization zebrafish Assay for Snout Malformation (AID 2283637)
Procedure, shortened: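 Binary brightfield scoring of snout malformation at 120 hpf. Dechorionated 5D wild-type embryos, one per well, static exposure from 6 hpf at 28C, sealed and dark; final DMSO 0.64% (vol/vol), DMSO as baseline; 5uM trimethyltin chloride positive control.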

[11] = Tanguay_ZF_120hpf_JAW_legacy: (Legacy) Oregon State University Tanguay Lab 120 Hour Post-fertilization zebrafish Assay for Jaw Malformation (AID 2283638)
Procedure, shortened: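 Wild-type 5D embryos, chorion removed at 4 hpf, dosed singly from 6 hpf; 28C static, sealed, foil-covered, to 120 hpf. Endpoint: jaw defect yes/no (brightfield); mortality excludes scoring.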

[12] = Tanguay_ZF_120hpf_PE_legacy: (Legacy) Oregon State University Tanguay Lab 120 Hour Post-fertilization zebrafish Assay for Pericardial Edema (AID 2283640)
Procedure, shortened: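 Zebrafish larvae are exposed from early development to 120 hpf at 28C, with 0.64% DMSO final. Each surviving larva receives a yes/no pericardial edema call by brightfield imaging, analysed relative to the DMSO baseline.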

[13] = Tanguay_ZF_120hpf_SOMI_legacy: (Legacy) Oregon State University Tanguay Lab 120 Hour Post-fertilization zebrafish Assay for Somite Malformation (AID 2283647)
Procedure, shortened: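 Somitogenesis defects are recorded as binary calls in whole larvae at 120 hpf after continuous static chemical exposure starting at 6 hpf in dechorionated 5D embryos. DMSO serves as negative control and baseline.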

[14] = Tanguay_ZF_120hpf_PFIN_legacy: (Legacy) Oregon State University Tanguay Lab 120 Hour Post-fertilization zebrafish Assay for Pectoral Fin Malformation (AID 2283648);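 further: each larva judged yes or no for fin defect by brightfield with dead larvae skipped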
Procedure, shortened: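 Binary pectoral fin malformation call at 120 hpf by brightfield microscopy; 5D wild-type zebrafish, chorion removed at 4 hpf, one embryo per well from 6 hpf, static exposure at 28C; DMSO (0.64% final) as baseline.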

[15] = Tanguay_ZF_120hpf_CFIN_legacy: (Legacy) Oregon State University Tanguay Lab 120 Hour Post-fertilization zebrafish Assay for Caudal Fin Malformation (AID 2283649)
Procedure, shortened: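 Single dechorionated 5D wild-type embryos are dosed at 6 hpf (final DMSO 0.64%) and held statically at 28C. Caudal fin malformation is recorded as present or absent at 120 hpf under brightfield, excluding dead embryos.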

[16] = Tanguay_ZF_120hpf_PIG_legacy: (Legacy) Oregon State University Tanguay Lab 120 Hour Post-fertilization zebrafish Assay for Pigmentation Malformation (AID 2283650);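 further: dechorionated Tropical 5D zebrafish embryos exposed singly from 6 to 120 hpf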
Procedure, shortened: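 Brightfield scoring of pigmentation malformation at 120 hpf, recorded as binary present/absent per larva. Exposure: dechorionated 5D wild-type embryos, one per well, static from 6 hpf at 28C, final DMSO 0.64% (vol/vol). Dead embryos not scored.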

[17] = Tanguay_ZF_120hpf_CIRC_legacy: (Legacy) Oregon State University Tanguay Lab 120 Hour Post-fertilization zebrafish Assay for Circulatory Malformation (AID 2283651)
Procedure, shortened: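 Binary circulatory-malformation call at 120 hpf via brightfield imaging, relative to DMSO controls. Embryos (5D strain, chorion removed) received static, light-shielded exposure at 28C.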

[18] = Tanguay_ZF_120hpf_EYE_legacy: (Legacy) Oregon State University Tanguay Lab 120 Hour Post-fertilization zebrafish Assay for Eye Malformation (AID 2283636);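 further: binary presence or absence of eye malformation scored by brightfield in 120 hpf larvae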
Procedure, shortened: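 5D wild-type embryos, pronase-dechorionated at 4 hpf; static exposure 6–120 hpf, 28C, dark; DMSO 0.64% final; 5uM trimethyltin chloride positive control. Binary eye-defect scoring at 120 hpf; dead embryos not scored.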

[19] = Tanguay_ZF_120hpf_OTIC_legacy: (Legacy) Oregon State University Tanguay Lab 120 Hour Post-fertilization zebrafish Assay for Otic Vesicle Malformation (AID 2283639)
Procedure, shortened: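 Wild-type zebrafish larvae, whole-embryo exposure from early stage to 120 hpf at 28C. Binary brightfield scoring of otic vesicle morphology, fitted in the positive direction against the DMSO baseline.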

Measured: AC50

Cellular tumor antigen p53 (Homo sapiens), sequence (P04637 whole entry, looked up): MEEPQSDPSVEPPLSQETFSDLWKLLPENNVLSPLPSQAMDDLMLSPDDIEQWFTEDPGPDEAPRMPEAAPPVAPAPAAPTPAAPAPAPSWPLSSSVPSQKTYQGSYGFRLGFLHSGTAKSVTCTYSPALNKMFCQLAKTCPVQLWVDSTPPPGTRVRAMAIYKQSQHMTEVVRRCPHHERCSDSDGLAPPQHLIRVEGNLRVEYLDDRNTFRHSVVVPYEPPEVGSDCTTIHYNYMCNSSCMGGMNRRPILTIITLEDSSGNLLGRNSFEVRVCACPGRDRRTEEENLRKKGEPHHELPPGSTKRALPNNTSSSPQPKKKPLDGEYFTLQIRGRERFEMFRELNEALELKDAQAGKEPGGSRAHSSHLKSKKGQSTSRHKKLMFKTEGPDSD

OCCOc1ccccc1
not listed: [18] | [19]
inactive: all other assays above

O=C(O)C(F)(F)C(F)(F)C(F)(F)C(F)(F)C(F)(F)C(F)(F)C(F)(F)F
inactive: all assays above

CCCN(CCOc1c(Cl)cc(Cl)cc1Cl)C(=O)n1ccnc1
inactive: [1] | [2] | [3] | [4] | [5] | [6] | [7] | [8] | [9] | [18] | [10] | [11] | [19] | [12] | [13] | [14] | [15] | [16] | [17]
active: [2] 75 µM | [4] 75.3 µM | [6] 74.6 µM

O=S1OCC2C(CO1)C1(Cl)C(Cl)=C(Cl)C2(Cl)C1(Cl)Cl (stereo unspecified)
active: [1] 54.1 µM | [3] 70.9 µM and 85.8 µM | [4] 87.3 µM and 73.3 µM | [5] 75.3 µM and 70.2 µM | [6] 69.2 µM and 74.9 µM
inactive: [1] | [2] | [7] | [8] | [9] | [18] | [10] | [11] | [19] | [12] | [13] | [14] | [15] | [16] | [17]

N#Cc1c(Cl)c(Cl)c(Cl)c(C#N)c1Cl
active: [1] 20.7 µM and 23.1 µM | [2] 815 nM and 77.5 µM | [3] 2.04 µM and 2.82 µM | [4] 85.4 µM and 17.1 µM | [5] 17.1 µM and 15.8 µM | [6] 1.11 µM and 1.12 µM | [7] 24.8 µM
not listed: [8]
inactive: all other assays above
